Only some compounds are listed: those with a hit (about 2.6% of all), similar ones and a draw of the others.
Cruzain Triton: cruzain (T. cruzi) inhibition with detergent | 200,000 compounds, 0.43% hits | Potency, µM, inactives show max response, negative = inhibition, most hits filed as inhibitors | P25779 | purified cruzain, Z-FR-AMC fluorescence, 0.01% Triton;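 also: plate controls were neutral wells for no effect and buffer without enzyme for full effect; nearly all actives have a fitted effect of over 40% in size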
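Detergent-containing arm of a paired screen for aggregation-based inhibition: 0.01% Triton X-100 present. Cruzain at 1.5 nM cleaved 2 uM Z-FR-AMC at pH 5.5 with 5 mM DTT; AMC fluorescence gain over 60 s measured activity.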
Cruzain inh noDet: blocks cruzain activity in detergent-free assay. P25779. purified cruzain, Z-FR-AMC fluorescence, no detergent. Potency, µM, without a hit: max response, negative = inhibition, usual class: inhibitors. 200,000 compounds, 2.3% hits;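 also: plate controls were enzyme without inhibitor for no effect and buffer without enzyme for full effect; nearly all actives have a fitted effect of over 40% in size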
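Purified cruzain at 1.5 nM, pre-incubated 15 min with compound at room temperature in 100 mM sodium acetate pH 5.5, 5 mM DTT, 0.00005% Triton X-100. Reaction started with 2 uM Z-FR-AMC; AMC fluorescence increase over 60 s gives rate.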
Papain inh: counter-screen for cruzain inhibitors: papain inhibition. shares compounds with Cruzain Triton. purified papain, Z-FR-AMC fluorescence cleavage. Potency, µM, for inactives: max response, negative = inhibition, actives largely listed as inhibitors. 410 compounds, 41% hits. AID 2161;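 also: 0% = no-compound wells and -100% = no-enzyme wells; nearly all actives have a fitted effect of over 35% in size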
Starred values were filed as active, the others as inactive. Calls follow the shape of the dose curve; as a rule, active = well fitted curve in the direction sought with a large enough effect; inconclusive = small, poorly fitted or top-dose-only effect, or another doubt; inactive = no such curve, though single readings can be large; an effect the other way counts as inactive or inconclusive. Potency is read from the fitted curve at half-maximal effect.

SMILES	Cruzain Triton	Cruzain inh noDet	others
Cc1ccc(C2=N/C(=C\N3CCCCC3)C(=O)O2)cc1	-8.7%	-9.3%
CCn1c(=O)c2sccc2n2c(CCCC(=O)N3CCN(c4cc(Cl)ccc4C)CC3)nnc12	-0.6%	-15.1%
Cc1ccc(Cn2c(C)c(CNCCCc3ccccc3)c(C(=O)O)c2C)cc1	-1.8%	-5.5%
CCCSCCCNC(=O)C1CCN(c2nc3ccccc3nc2C(F)(F)F)CC1	1.4%	-0.6%
Cc1oc(=O)c(NC(=O)c2cccc(Cl)c2)cc1C(=O)c1ccccc1	1.26µM*	0.631µM*	Papain inh=-5.3%

Bioassay records deposited in PubChem by National Center for Advancing Translational Sciences (NCATS).
